The other results are listed elsewhere or left out. Records with an inconclusive call do not appear. Calls of active or inactive are those of the source. Calls follow the shape of the dose curve; as a rule, active = well fitted activation curve with a large enough effect; inconclusive = small, poorly fitted or top-dose-only effect, or effect the other way; inactive = flat fitted curve, though single readings scatter.
Experiment: Confirmation Concentration-Response Assay for Cell signaling CRE-BLA (Fsk stim) - HEK293 CREB Luciferase
Details: HEK293 CRE-luc2P, NKH477 EC10 potentiation, luminescence, 4 h
Text: NIH Molecular Libraries Screening Centers Network [MLSCN] NIH Chemical Genomics Center [NCGC] MLSCN Grant: 1X01MH079867-01 Assay Provider: Marshall W. Nirenberg, U.S. National Heart, Lung and Blood Institute CRE Luciferase Assay Overview Memories persist for different lengths of time, from seconds or minutes to a lifetime. There are two kinds of memory: short-term memory (STM) and long-term memory (LTM). STM lasts for minutes to hours, which maybe mediated by modifications of molecules involved in synaptic functions. LTM lasts for days or longer, and may be due to the formation of new synapses or restructuring of existing synapses. LTM, but not STM, requires gene transcription and synthesis of proteins. CREB (cyclic-AMP Responsive Element Binding Protein) is one of the candidates plays an important role for enhancement of some types of LTM. CREB, a family of transcription factors, regulates the transcription of genes containing cAMP Responsive Elements (CRE). CRE is a nucleotide sequence often found in the promoter regions of genes that are binding sites for CREB. Using a luciferase reporter-gene under control of cAMP responsive element, a cell-based assay [CRE-luc2P HEK293 developed by Promega] was used to measure forskolin-induced signaling. The selected compounds were measured for their ability to modulate positively the action of EC10 NKH 477, a water soluble forskolin, on reporter gene activity. Compounds were screened in a titration series in 1536-well format. Positive modulators were identified based on the AC50 values derived from the screening data.
NCGC Assay Protocol Summary 2500 cells/5uL in DEME with 1% FBS was dispensed into 1536-well plates and cells were cultured at 37 degrees Celsius overnight. Next day 23 nL of compounds or DMSO were delivered to each well using a pin tool, and 1uL of EC10 level of NKH 477, or EC100 level of IBMX, a PDE inhibitor, in the present of NKH 477, or assay medium was added. And then the plates were incubated at 37 degrees Celsius for 4 hours. 6 uL of Bright-Glo luciferase (Promega, WI) was added to each well. After incubated at room temperature for 10min the plates were measured for luminescence intensity on a ViewLux (Perkin Elmer) detector. Keywords: NIH Roadmap, MLSCN, MLSMR, qHTS, NCGC, CRE, luciferase, reporter-gene assay.

Potency, active:
CCc1nc(Nc2ccc3nccnc3c2)c2oc3ccccc3c2n1 1.26 µM
Cc1nn(-c2ccccc2)c2sc(C(=O)N(Cc3ccco3)C(C)C(=O)NC(C)(C)C)cc12 (stereo not given) 4.47 µM
Cc1nc(SCC(=O)Nc2cc(C)on2)c2c3c(sc2n1)CCCC3 4.47 µM
COc1ccc(CCNC(=O)CSc2nc(C)nc3c2oc2ccccc23)cc1OC 10 µM
CC1CCc2sc3nc(N4CCN(CCO)CC4)n4ncnc4c3c2C1 (stereo not given) 12.6 µM

Reference: PubChem BioAssay AID907 (National Center for Advancing Translational Sciences (NCATS), 2007)
